Experimental data: the supplement of paper PMC8728848
The sample as a whole holds a higher share of the strongest signals than the screen did.

Experiments:
Assay in all cases: glycan array binding signal (z-score within array); higher = stronger binding
Settings in all cases: glycan notation: IUPAC condensed, linker removed
[1] = target: GlcNAc(b1-3)Gal(b1-4)GlcNAc(b1-3)Gal(b1-4)GlcNAc
Outline: (§1)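 The binding signal is a Z-score computed within each array. Data were drawn from 3228 arrays in the Consortium for Functional Glycomics database, restricted to those with a known protein sequence. Scores were averaged over arrays of the same protein sequence at different concentrations or buffers, and over linkers, and negative values can be taken as non-binding.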

[2] = target: GlcNAc(b1-3)Gal(b1-4)GlcNAc(b1-3)Gal(b1-4)GlcNAc(b1-2)Man(a1-3)[GlcNAc(b1-3)Gal(b1-4)GlcNAc(b1-3)Gal(b1-4)GlcNAc(b1-2)Man(a1-6)]Man(b1-4)GlcNAc(b1-4)GlcNAc
Outline: as §1

[3] = target: GlcNAc(b1-3)Gal(b1-4)GlcNAc(b1-3)Gal(b1-4)GlcNAc(b1-3)Gal(b1-4)GlcNAc(b1-2)Man(a1-3)[GlcNAc(b1-3)Gal(b1-4)GlcNAc(b1-3)Gal(b1-4)GlcNAc(b1-3)Gal(b1-4)GlcNAc(b1-2)Man(a1-6)]Man(b1-4)GlcNAc(b1-4)[Fuc(a1-6)]GlcNAc
Outline: as §1

[4] = target: GlcNAc(b1-3)Gal(b1-4)GlcNAc(b1-3)Gal(b1-4)GlcNAc(b1-3)Gal(b1-4)GlcNAc(b1-3)Gal(b1-4)GlcNAc(b1-2)Man(a1-3)[GlcNAc(b1-3)Gal(b1-4)GlcNAc(b1-3)Gal(b1-4)GlcNAc(b1-3)Gal(b1-4)GlcNAc(b1-3)Gal(b1-4)GlcNAc(b1-2)Man(a1-6)]Man(b1-4)GlcNAc(b1-4)GlcNAc
Outline: as §1

[5] = target: GlcNAc(b1-3)Gal(b1-4)GlcNAc(b1-3)Gal(b1-4)GlcNAc(b1-3)Gal(b1-4)GlcNAc(b1-3)Gal(b1-4)GlcNAc(b1-2)[GlcNAc(b1-3)Gal(b1-4)GlcNAc(b1-3)Gal(b1-4)GlcNAc(b1-3)Gal(b1-4)GlcNAc(b1-3)Gal(b1-4)GlcNAc(b1-6)]Man(a1-6)[GlcNAc(b1-3)Gal(b1-4)GlcNAc(b1-3)Gal(b1-4)GlcNAc(b1-3)Gal(b1-4)GlcNAc(b1-3)Gal(b1-4)GlcNAc(b1-2)Man(a1-3)]Man(b1-4)GlcNAc(b1-4)[Fuc(a1-6)]GlcNAc
Outline: as §1

[6] = target: GlcNAc(b1-3)Gal(b1-4)GlcNAc(b1-6)[Gal(b1-3)]GalNAc
Outline: as §1

[7] = target: GlcNAc(b1-3)Man
Outline: as §1

[8] = target: Kdn(a2-6)Gal(b1-4)GlcNAc
Outline: as §1

[9] = target: Man(a1-3)[Man(a1-6)]Man(a1-6)[Man(a1-3)]Man(b1-4)GlcNAc(b1-4)GlcNAc
Outline: as §1

[10] = target: Man(b1-4)GlcNAc
Outline: as §1

[11] = target: Neu5Ac(a2-3)Gal
Outline: as §1

[12] = target: Neu5Ac(a2-3)Gal(b1-3)GlcNAc(b1-2)Man(a1-3)[GlcNAc(b1-4)][Neu5Ac(a2-3)Gal(b1-3)GlcNAc(b1-2)Man(a1-6)]Man(b1-4)GlcNAc(b1-4)GlcNAc
Outline: as §1

[13] = target: Neu5Ac(a2-3)Gal(b1-3)GlcNAc(b1-2)[Neu5Ac(a2-3)Gal(b1-3)GlcNAc(b1-4)]Man(a1-6)[Neu5Ac(a2-3)Gal(b1-3)GlcNAc(b1-2)Man(a1-3)]Man(b1-4)GlcNAc(b1-4)GlcNAc
Outline: as §1

[14] = target: Neu5Ac(a2-3)Gal(b1-3)GlcNAc(b1-3)Gal(b1-4)GlcNAc
Outline: as §1

[15] = target: Neu5Ac(a2-3)Gal(b1-3)GlcNAc6S
Outline: as §1

[16] = target: Neu5Ac(a2-3)Gal(b1-3)[Fuc(a1-4)]GlcNAc
Outline: as §1

[17] = target: Neu5Ac(a2-3)Gal(b1-3)[Neu5Ac(a2-6)]GlcNAc(b1-3)[Fuc(a1-3)[Gal(b1-4)]GlcNAc(b1-6)]Gal(b1-4)Glc
Outline: as §1

[18] = target: Neu5Ac(a2-3)Gal(b1-4)GlcNAc(b1-2)Man(a1-3)[Neu5Ac(a2-3)Gal(b1-4)GlcNAc(b1-2)Man(a1-6)]Man(b1-4)GlcNAc(b1-4)[Fuc(a1-6)]GlcNAc
Outline: as §1

[19] = target: Neu5Ac(a2-3)Gal(b1-4)GlcNAc(b1-3)Gal(b1-4)GlcNAc(b1-3)[Neu5Ac(a2-3)Gal(b1-4)GlcNAc(b1-3)Gal(b1-4)GlcNAc(b1-6)]GalNAc
Outline: as §1

[20] = target: Neu5Ac(a2-3)Gal(b1-4)GlcNAc(b1-6)[Neu5Ac(a2-3)Gal(b1-3)]GalNAc
Outline: as §1

[21] = target: Neu5Ac(a2-3)Gal(b1-4)GlcNAc6S
Outline: as §1

[22] = target: Neu5Ac(a2-3)Gal(b1-4)[Fuc(a1-3)]GlcNAc(b1-3)Gal(b1-4)GlcNAc
Outline: as §1

[23] = target: Neu5Ac(a2-3)GalNAc
Outline: as §1

[24] = target: Neu5Ac(a2-3)[GalNAc(b1-4)]Gal(b1-4)Glc
Outline: as §1

[25] = target: Neu5Ac(a2-6)Gal(b1-4)GlcNAc(b1-2)Man
Outline: as §1

[26] = target: Neu5Ac(a2-6)Gal(b1-4)GlcNAc(b1-2)[Neu5Ac(a2-6)Gal(b1-4)GlcNAc(b1-6)]Man(a1-6)[Neu5Ac(a2-6)Gal(b1-4)GlcNAc(b1-2)Man(a1-3)][GlcNAc(b1-4)]Man(b1-4)GlcNAc(b1-4)GlcNAc
Outline: as §1

[27] = target: Neu5Ac(a2-6)Gal(b1-4)GlcNAc(b1-3)Gal(b1-4)GlcNAc(b1-6)[Gal(b1-3)]GalNAc
Outline: as §1

[28] = target: Neu5Ac(a2-6)Gal(b1-4)GlcNAc(b1-3)GalNAc
Outline: as §1

[29] = target: Neu5Ac(a2-6)Gal(b1-4)GlcNAc(b1-3)[Neu5Ac(a2-6)Gal(b1-4)GlcNAc(b1-6)]GalNAc
Outline: as §1

[30] = target: Neu5Ac(a2-6)Gal(b1-4)GlcNAc(b1-6)[Gal(b1-3)]GalNAc
Outline: as §1

[31] = target: Neu5Ac(a2-6)Gal(b1-4)GlcNAc6S
Outline: as §1

[32] = target: Neu5Ac(a2-6)GalNAc(b1-4)GlcNAc
Outline: as §1

[33] = target: Neu5Ac(a2-6)GlcNAc(b1-4)GlcNAc
Outline: as §1

[34] = target: Neu5Ac(a2-8)Neu5Ac(a2-3)Gal(b1-3)GalNAc(b1-4)[Neu5Ac(a2-8)Neu5Ac(a2-3)]Gal(b1-4)Glc
Outline: as §1

[35] = target: Neu5Ac(a2-8)Neu5Ac(a2-3)Gal(b1-4)GlcNAc
Outline: as §1

[36] = target: Neu5Ac(a2-8)Neu5Ac(a2-8)Neu5Ac(a2-3)[GalNAc(b1-4)]Gal(b1-4)Glc
Outline: as §1

B1: ArathEULS3 TAP (Arabidopsis thaliana) (protein)
chain: IDENLYFQGGSMDEKTTGWRGGHVVEGLAGELEQLRARLEHHPQGQREPGGGGSLEITSLYKKAGFMEHHHQHHRHHQRDDGEDDRQSFGVPPPHVDAPPQPHGLYQSQPHFDPYAPTPQAPAPYRSETQFEPHAPPPYRSEPYFETPAPPPSFGHVSHVGHQSPNESYPPEHHRYGGYQQPSNSLLESHGDHSGVTHVAHHSSNQPQSSSGVYHKPDENRLPDNLAGLAGRATVKVYSKAEPNYNLTIRDGKVILAPADPSDEAQHWYKDEKYSTKVKDADGHPCFALVNKATGEAMKHSVGATHPVHLIRYVPDKLDESVLWTESKDFGDGYRTIRMVNNTRLNVDAYHGDSKSGGVRDGTTIVLWDWNKGDNQLWKIFPF
glycan array binding signal (z-score) [1]: 0.442
glycan array binding signal (z-score) [2]: 2.26
glycan array binding signal (z-score) [3]: 2.42
glycan array binding signal (z-score) [4]: 0.229
glycan array binding signal (z-score) [5]: 3.16
glycan array binding signal (z-score) [6]: -0.045
glycan array binding signal (z-score) [7]: 0.29
glycan array binding signal (z-score) [8]: 0.575
glycan array binding signal (z-score) [9]: 3.03
glycan array binding signal (z-score) [10]: -0.658
glycan array binding signal (z-score) [11]: -1.33
glycan array binding signal (z-score) [12]: -1.32
glycan array binding signal (z-score) [13]: 1.77
glycan array binding signal (z-score) [14]: -0.43
glycan array binding signal (z-score) [15]: 0.337
glycan array binding signal (z-score) [16]: 0.016
glycan array binding signal (z-score) [17]: 2.31
glycan array binding signal (z-score) [18]: -0.12
glycan array binding signal (z-score) [19]: 0.575
glycan array binding signal (z-score) [20]: -1.05
glycan array binding signal (z-score) [21]: -0.296
glycan array binding signal (z-score) [22]: 2.91
glycan array binding signal (z-score) [23]: 0.618
glycan array binding signal (z-score) [24]: 0.447
glycan array binding signal (z-score) [25]: 0.021
glycan array binding signal (z-score) [26]: -0.647
glycan array binding signal (z-score) [27]: -0.634
glycan array binding signal (z-score) [28]: 0.12
glycan array binding signal (z-score) [29]: 0.364
glycan array binding signal (z-score) [30]: 0.429
glycan array binding signal (z-score) [31]: -0.553
glycan array binding signal (z-score) [32]: 0.004
glycan array binding signal (z-score) [33]: 1.18
glycan array binding signal (z-score) [34]: 2.9
glycan array binding signal (z-score) [35]: -0.433
glycan array binding signal (z-score) [36]: -0.112
